# Source: PubChem BioAssay
# Biological target: Torsin-1A (Homo sapiens) (UniProt O14656)
# Experiment: torsin A mutant lysate binding on microarrays – cell lysate, small-molecule microarray, COS7 lysate, 635/667 nm fluorescence, primary screen (AID 1150);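 also: score pools 667 nm emission and signal to noise measuring lysate protein binding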
# Settings: COS7 hTOR1A mutant lysate, 635 nm fluorescence, higher = more signal
# Sequence of Torsin-1A (Homo sapiens) (O14656 whole entry, looked up): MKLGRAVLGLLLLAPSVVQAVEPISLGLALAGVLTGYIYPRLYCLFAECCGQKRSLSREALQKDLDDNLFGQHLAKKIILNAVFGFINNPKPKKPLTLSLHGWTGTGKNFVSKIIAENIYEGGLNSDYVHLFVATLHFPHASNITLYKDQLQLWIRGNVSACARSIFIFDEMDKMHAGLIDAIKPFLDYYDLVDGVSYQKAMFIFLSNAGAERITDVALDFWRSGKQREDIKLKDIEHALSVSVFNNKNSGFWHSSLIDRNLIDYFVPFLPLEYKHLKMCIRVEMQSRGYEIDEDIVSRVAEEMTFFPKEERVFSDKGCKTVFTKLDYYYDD
row,SMILES,composite z-score
1,CCOC(=O)[C@H](Cc1ccccc1)NC(=O)CCC1CC(OC(=O)NCc2ccc3c(c2)OCO3)CC2(CCCC(COC(=O)NCCOC)O2)O1 (stereo not given in full),0.291
2,CCOC(=O)[C@H](Cc1ccccc1)NC(=O)CCC1CC(OC(=O)NCc2ccc3c(c2)OCO3)CC2(CCCC(COC(=O)NCCCN3CCCC3=O)O2)O1 (stereo not given in full),0.078
3,COC(=O)[C@H](C)NC(=O)CCC1CC(OC(=O)NCCc2ccc(F)cc2)CC2(CCCC(COC(=O)NCCOc3ccccc3)O2)O1 (stereo not given in full),0.379
4,O=C1CCCC=C1C(O)C1CCCCC1 (stereo not given),0.44
5,CCOC(=O)NN=C1C[C@@H](O)[C@@H](O)[C@@H]2[C@@H]3C(=O)N(c4ccc(F)cc4F)C(=O)[C@@H]3CC[C@H]12,0.381
6,CC(=O)OC[C@H]1O[C@H](CC=NO[C@@H](C)c2cc(-c3c(C)cc(C)cc3C)no2)C=C[C@@H]1OC(C)=O,-0.31
7,CCOC(=O)CCN1C(=O)[C@H]2[C@H]3[C@H](O)[C@H](O)CC(=NO[C@@H]4O[C@H](CO)[C@@H](O)[C@H](O)[C@H]4O)[C@H]3CC[C@H]2C1=O,0.307
8,CCOC(=O)[C@H](CC(C)C)NC(=O)CCC1CC(OC(=O)NCCc2ccc(F)cc2)CC2(CCCC(COC(=O)NCc3cccc(C(F)(F)F)c3)O2)O1 (stereo not given in full),0.147
9,C[C@H]1CC[C@@H](C(=O)O)N[C@@H]1c1cccc(N2CCCC2=O)c1,0.286
10,CC(=O)OC[C@H]1O[C@@H](ON=C2[C@H]3CCn4c(=O)n(-c5ccccc5)c(=O)n4[C@H]3[C@H](O)[C@@H]3O[C@H]23)[C@H](OC(C)=O)[C@@H](OC(C)=O)[C@@H]1OC(C)=O,0.422
